Among the data in PubChem BioAssay (EPA / NIEHS) are outcome and AC50 values, retold here.

The source made the active and inactive calls. The calls were made as follows: active = hit-call score of the fitted dose curve at least 0.9, where 1 is the maximum; inactive = score below 0.9.

Read-out in one test: growth arrest and DNA damage 45 (GADD45G), GADD45G (gene 10912)
As to the kind of experiment: LTEA_HepaRG_GADD45G: Life Technologies and Expression Analysis (LTEA) Assay for growth arrest and DNA damage 45 (GADD45G) using HepaRG (AID 2283499). Particulars: mRNA level, 48 h; actives raise or lower the signal. In short, it runs like this: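 Human hepatic HepaRG line treated 48 h with chemicals (eight concentrations, half-log steps from 100 uM); transcript induction or repression of GADD45G scored by qRT-PCR versus DMSO vehicle.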
Turning to `CC(C)(C)c1cc(C(C)(C)C)c(O)c(C(C)(C)C)c1`, the result was inactive.
Still for that read-out and setting: to `Cc1cc(C)c(O)c(C)c1` belongs “inactive”; to `CCCCC(CC)COC(=O)CCCCC(=O)OCc1ccccc1` (stereo not drawn), “inactive”.
Still for that read-out and setting: to `c1ccc2c(c1)ccc1ccccc12` belongs “inactive”; to `CCCCCCCCOC(=O)CCCCCCCCC(=O)OCCCCCCCC`, “inactive”.
Still for that read-out and setting: with `CC(C)(C)c1ccc(O)c(C(C)(C)C)c1` the entry was “inactive”.
As to `O=C(OCCOCCOC(=O)c1ccccc1)c1ccccc1`, the molecule was called inactive.
The same measure, in the same setting: to `CCCOc1sc(C(=O)N2CCC(c3cc(CN)ccc3F)CC2)c(C)c1Br` belongs “inactive”.
Regarding `CCc1nn(C2CCCCC2)c2cc(C3(C#N)CCC(C(=O)O)CC3)ccc12` (stereo not drawn), the concentration at half-maximal activity (AC50) is 85.5 µM (active).
With `COCC(C)OCC(C)O` (stereo not drawn), the result was inactive.
In the case of `CC(C)(C)CC(C)(C)c1ccc(O)c(-n2nc3ccccc3n2)c1`, the outcome was inactive.
Still for that read-out and setting: with `CC(O)CO` (stereo not drawn) the entry was “inactive”; with `COc1ccc([N+](=O)[O-])cc1N`, “inactive”.
As to `CCCCCCCCCCCCN1CCCC1=O`, the molecule was classed as inactive.
The same measure, in the same setting: to `OCCC(F)(F)C(F)(F)C(F)(F)C(F)(F)C(F)(F)C(F)(F)F` belongs “inactive”; to `CCCCCCCCCCCCc1ccccc1S(=O)(=O)O`, “inactive”.
Still for that read-out and setting: to `OCCC(F)(F)C(F)(F)C(F)(F)C(F)(F)C(F)(F)C(F)(F)C(F)(F)C(F)(F)F` belongs “inactive”; to `CCCCOCCO`, “inactive”; to `CCCCCCCCCCCCCCCS(=O)(=O)Oc1ccccc1`, “inactive”.
The same measure, in the same setting: with `CC(C)(C)c1cccc(C(C)(C)C)c1O` the entry was “inactive”.
For the molecule `CCC(=C(c1ccc(O)cc1)c1ccc(OCCN(C)C)cc1)c1ccccc1`, the AC50 was 93 µM (active).
Consider `CC(C)CCCCCCOC(=O)CCCCC(=O)OCCCCCCC(C)C`, for which the molecule was classed as inactive.
For the molecule `CN1CCN(c2ccccc2/C=C2\SCCN(c3ccc(Cl)c(Cl)c3)C2=O)CC1`, the outcome was inactive.
As to `O=C(O)Cc1cc(I)c(Oc2cc(I)c(O)c(I)c2)c(I)c1`, the AC50 was 7.52 µM (active).
As to `CC(=O)CC(C)(C)O`, the molecule was called inactive.
As for `CCN(CC)CCNc1ccc(CNC=O)c2sc3ccc(OC)cc3c(=O)c12`, the AC50 is 50 µM (active).
For the molecule `OC1CCC(C2CCCCC2)CC1` (stereo not drawn), the molecule was classed as inactive.
On the same count and under the same terms, to `O=c1c(-c2ccc(O)cc2)coc2cc(O)ccc12` belongs “inactive”; to `CN(C)C=O`, “inactive”; to `NC(=O)N(O)[C@@H]1C=C[C@H](Oc2cccc(Oc3ccc(F)cc3)c2)C1`, “inactive”.
The same measure, in the same setting: to `CC[C@H](C)[C@@H](C(=O)O)n1sc2ccccc2c1=O` belongs “inactive”.

Read-out in another test: Glutamate-cysteine ligase regulatory (GCLM), GCLM (gene 2730)
The experiment in a line: LTEA_HepaRG_GCLM: Life Technologies and Expression Analysis (LTEA) Assay for Glutamate-cysteine ligase regulatory (GCLM) using HepaRG (AID 2283500). Particulars: mRNA level, 48 h; actives raise or lower the signal. Put shortly: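 In this multiplexed HepaRG gene-expression assay, GCLM mRNA change after 48 h treatment (8 concentrations, max 100 uM) was scored against DMSO by bidirectional curve fitting.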
Take `CC(C)(C)c1cc(C(C)(C)C)c(O)c(C(C)(C)C)c1`: the call was inactive.
The same measure, in the same setting: with `Cc1cc(C)c(O)c(C)c1` the entry was “inactive”.
On the same count and under the same terms, to `CCCCC(CC)COC(=O)CCCCC(=O)OCc1ccccc1` (stereo not drawn) belongs “inactive”.
Still for that read-out and setting: to `c1ccc2c(c1)ccc1ccccc12` belongs “inactive”; to `CCCCCCCCOC(=O)CCCCCCCCC(=O)OCCCCCCCC`, “inactive”; to `CC(C)(C)c1ccc(O)c(C(C)(C)C)c1`, “inactive”.
As to `O=C(OCCOCCOC(=O)c1ccccc1)c1ccccc1`, the call was inactive.
The same measure, in the same setting: to `CCCOc1sc(C(=O)N2CCC(c3cc(CN)ccc3F)CC2)c(C)c1Br` belongs “inactive”.
With `CCc1nn(C2CCCCC2)c2cc(C3(C#N)CCC(C(=O)O)CC3)ccc12` (stereo not drawn), the AC50 is 50 µM (active).
On to `COCC(C)OCC(C)O` (stereo not drawn), for which the molecule was classed as inactive.
Same read-out and setting: with `CC(C)(C)CC(C)(C)c1ccc(O)c(-n2nc3ccccc3n2)c1` the entry was “inactive”; with `CC(O)CO` (stereo not drawn), “inactive”.
On the same count and under the same terms, to `COc1ccc([N+](=O)[O-])cc1N` belongs “inactive”; to `CCCCCCCCCCCCN1CCCC1=O`, “inactive”.
Consider `OCCC(F)(F)C(F)(F)C(F)(F)C(F)(F)C(F)(F)C(F)(F)F`, for which the result was inactive.
For the molecule `CCCCCCCCCCCCc1ccccc1S(=O)(=O)O`, the AC50 was 50 µM (active).
Consider `OCCC(F)(F)C(F)(F)C(F)(F)C(F)(F)C(F)(F)C(F)(F)C(F)(F)C(F)(F)F`, for which the result was inactive.
In the case of `CCCCOCCO`, the molecule was called inactive.
Same read-out and setting: with `CCCCCCCCCCCCCCCS(=O)(=O)Oc1ccccc1` the entry was “inactive”; with `CC(C)(C)c1cccc(C(C)(C)C)c1O`, “inactive”.
For `CCC(=C(c1ccc(O)cc1)c1ccc(OCCN(C)C)cc1)c1ccccc1`, the result was inactive.
Still for that read-out and setting: to `CC(C)CCCCCCOC(=O)CCCCC(=O)OCCCCCCC(C)C` belongs “inactive”.
Still for that read-out and setting: with `CN1CCN(c2ccccc2/C=C2\SCCN(c3ccc(Cl)c(Cl)c3)C2=O)CC1` the entry was “inactive”.
For `O=C(O)Cc1cc(I)c(Oc2cc(I)c(O)c(I)c2)c(I)c1`, the molecule was classed as inactive.
Same read-out and setting: with `CC(=O)CC(C)(C)O` the entry was “inactive”; with `CCN(CC)CCNc1ccc(CNC=O)c2sc3ccc(OC)cc3c(=O)c12`, “inactive”.
The same measure, in the same setting: to `OC1CCC(C2CCCCC2)CC1` (stereo not drawn) belongs “inactive”.
For `O=c1c(-c2ccc(O)cc2)coc2cc(O)ccc12`, the outcome was inactive.
Same read-out and setting: with `CN(C)C=O` the entry was “inactive”.
For `NC(=O)N(O)[C@@H]1C=C[C@H](Oc2cccc(Oc3ccc(F)cc3)c2)C1`, the AC50 was 50 µM (active).
`CC[C@H](C)[C@@H](C(=O)O)n1sc2ccccc2c1=O`: the molecule was classed as inactive.

Read-out in another test: Glutathione S-transferase M3 (GSTM3), GSTM3 (gene 2947)
The experiment in a line: LTEA_HepaRG_GSTM3: Life Technologies and Expression Analysis (LTEA) Assay for Glutathione S-transferase M3 (GSTM3) using HepaRG (AID 2283501). Particulars: mRNA level, 48 h; actives raise or lower the signal. Put shortly:
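Changes in GSTM3 expression, an oxidative-stress marker, were scored by bidirectional curve fitting against 0.5% DMSO vehicle. Human HepaRG cultures received chemicals for 48 h in duplicate, highest concentration 100 uM with half-log dilutions.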
In the case of `CC(C)(C)c1cc(C(C)(C)C)c(O)c(C(C)(C)C)c1`, the molecule was classed as inactive.
On to `Cc1cc(C)c(O)c(C)c1`, for which the result was inactive.
Same read-out and setting: with `CCCCC(CC)COC(=O)CCCCC(=O)OCc1ccccc1` (stereo not drawn) the entry was “inactive”; with `c1ccc2c(c1)ccc1ccccc12`, “inactive”.
The same measure, in the same setting: with `CCCCCCCCOC(=O)CCCCCCCCC(=O)OCCCCCCCC` the entry was “inactive”.
On the same count and under the same terms, with `CC(C)(C)c1ccc(O)c(C(C)(C)C)c1` the entry was “inactive”.
On to `O=C(OCCOCCOC(=O)c1ccccc1)c1ccccc1`, for which the molecule was called inactive.
In the case of `CCCOc1sc(C(=O)N2CCC(c3cc(CN)ccc3F)CC2)c(C)c1Br`, the outcome was inactive.
Still for that read-out and setting: with `CCc1nn(C2CCCCC2)c2cc(C3(C#N)CCC(C(=O)O)CC3)ccc12` (stereo not drawn) the entry was “inactive”.
Still for that read-out and setting: with `COCC(C)OCC(C)O` (stereo not drawn) the entry was “inactive”; with `CC(C)(C)CC(C)(C)c1ccc(O)c(-n2nc3ccccc3n2)c1`, “inactive”.
For `CC(O)CO` (stereo not drawn), the molecule was called inactive.
Still for that read-out and setting: with `COc1ccc([N+](=O)[O-])cc1N` the entry was “inactive”; with `CCCCCCCCCCCCN1CCCC1=O`, “inactive”.
Same read-out and setting: with `OCCC(F)(F)C(F)(F)C(F)(F)C(F)(F)C(F)(F)C(F)(F)F` the entry was “inactive”.
Same read-out and setting: with `CCCCCCCCCCCCc1ccccc1S(=O)(=O)O` the entry was “inactive”.
With `OCCC(F)(F)C(F)(F)C(F)(F)C(F)(F)C(F)(F)C(F)(F)C(F)(F)C(F)(F)F`, the result was inactive.
On the same count and under the same terms, with `CCCCOCCO` the entry was “inactive”; with `CCCCCCCCCCCCCCCS(=O)(=O)Oc1ccccc1`, “inactive”; with `CC(C)(C)c1cccc(C(C)(C)C)c1O`, “inactive”.
Same read-out and setting: with `CCC(=C(c1ccc(O)cc1)c1ccc(OCCN(C)C)cc1)c1ccccc1` the entry was “inactive”; with `CC(C)CCCCCCOC(=O)CCCCC(=O)OCCCCCCC(C)C`, “inactive”.
Still for that read-out and setting: with `CN1CCN(c2ccccc2/C=C2\SCCN(c3ccc(Cl)c(Cl)c3)C2=O)CC1` the entry was “inactive”.
As for `O=C(O)Cc1cc(I)c(Oc2cc(I)c(O)c(I)c2)c(I)c1`, the AC50 was 33.5 µM (active).
Turning to `CC(=O)CC(C)(C)O`, the result was inactive.
The same measure, in the same setting: to `CCN(CC)CCNc1ccc(CNC=O)c2sc3ccc(OC)cc3c(=O)c12` belongs “inactive”.
`OC1CCC(C2CCCCC2)CC1` (stereo not drawn): the molecule was called inactive.
On the same count and under the same terms, with `O=c1c(-c2ccc(O)cc2)coc2cc(O)ccc12` the entry was “inactive”; with `CN(C)C=O`, “inactive”.
For `NC(=O)N(O)[C@@H]1C=C[C@H](Oc2cccc(Oc3ccc(F)cc3)c2)C1`, the outcome was inactive.
Same read-out and setting: to `CC[C@H](C)[C@@H](C(=O)O)n1sc2ccccc2c1=O` belongs “inactive”.

By AC50 is commonly meant the concentration at which the activity in the assay is half-maximal.
